Hits are enriched below; roughly 1.8% of the tested compounds scored in any of these assays.
SSB-PriA inh – inhibitors of Klebsiella pneumoniae PriA binding to SSB C-terminal tail | AlphaScreen SSBct-PriA binding, biotinylated peptide | inhibition, % at 33 µM | 430,000 compounds, 0.6% hits; in the data active = inhibition mostly above about 37%, no sharp cut-off; inactive = mostly below about 20%
PrPC TRFRET – cell surface PrPC inhibition, primary TR-FRET screen; 370,000 compounds, 0.43% hits; AID 720596; TR-FRET read-out; P04156; inhibition, % at 13.8 µM; in the data active = inhibition above about 24%
PfHsp40 rescue – rescue of PfHsp40-mediated yeast toxicity | AID 504582 | 340,000 compounds, 0.68% hits | growth rescue, % at 12.5 µM | S. cerevisiae expressing PfHsp40, growth rescue, ATP luminescence; in the data active = growth rescue above about 28%, passing the limit was not always enough;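 also: yeast W303a lacking pdr1 and pdr3 grown in galactose medium; growth measured after three days at 30 °C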
MazF activator – increases E. coli MazEF RNase cleavage of RNA. activation, % at 20 µM. 350,000 compounds, 0.32% hits. FAM/BHQ RNA-DNA oligo cleavage fluorescence, 5 h. P0AE70; in the data active = activation above about 50%
Target sequence (P0AE70 whole entry, looked up): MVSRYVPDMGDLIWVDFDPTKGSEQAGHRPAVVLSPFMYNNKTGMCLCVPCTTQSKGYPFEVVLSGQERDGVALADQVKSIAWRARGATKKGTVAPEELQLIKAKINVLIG
PrP 5UTR inh – inhibition of PrP 5' UTR reporter expression | 340,000 compounds, 0.35% hits | cell-based PrP 5' UTR mRNA reporter, plate reader | AID 488862 | inhibition, % (test concentration not listed); in the data active = inhibition above about 52%
Of the large screens only hits and unclear results are named; the others gave an inactive call; ! = not active in a repeat.

COc1ccc(Br)cc1CNC(=O)C1CCCN(S(C)(=O)=O)C1 (stereo not given)	none
CCN(CC)S(=O)(=O)c1ccc(C(=O)Nc2cc(C)nn2C(C)C)cc1	none (no result: PrPC TRFRET, PfHsp40 rescue, MazF activator, PrP 5UTR inh)
O=C(Nc1ccc(-c2ccc3nnc(-c4ccncc4)n3n2)cc1)c1ccccc1Cl	none (no result: PrPC TRFRET, PfHsp40 rescue, MazF activator, PrP 5UTR inh)
COCCn1c(-c2ccc(OC)cc2)cnc1SCC(=O)Nc1cccc2ccccc12	none
CCOC(=O)[C@]12Cc3c(cc(OC)c(OC)c3OC)[C@H]1N(C1CCCCC1)C(=O)c1ccccc12	PrPC TRFRET 32 (no result: SSB-PriA inh, PfHsp40 rescue, MazF activator, PrP 5UTR inh)
O=S(=O)(NCCNc1ccc(Nc2ccccn2)nn1)c1ccccc1Cl	SSB-PriA inh 89 (no result: PrPC TRFRET, PfHsp40 rescue, MazF activator, PrP 5UTR inh)
Cc1ccn(-c2ccc(Nc3ccc(NC(=O)c4c(F)cccc4F)cc3)nn2)n1	none (no result: PrPC TRFRET, PfHsp40 rescue, MazF activator, PrP 5UTR inh)
CCc1noc(C)c1C(=O)NC1CC(C)(C)Cc2c1cnn2-c1ccccc1 (stereo not given)	none (no result: SSB-PriA inh, MazF activator)
O=C(CCc1ccccc1)NCC(=O)N/N=C/c1ccc(O)cc1O	none (no result: SSB-PriA inh)
CCc1ccc(N=c2c([N+](=O)[O-])nn(-c3ccc4c(c3)OCCO4)n2O)cc1	SSB-PriA inh 58
COCCNC(=O)CN(CCc1ccccc1)S(=O)(=O)c1ccc(OC)cc1	none
C[C@@]12CCC3[C@@](CCC4[C@@]3(C)CCC[C@@]4(C)C(=O)NCc3ccccc3)(CC1=O)C2 (stereo not given in full)	PfHsp40 rescue 346
O=C(C1=C(Nc2ccccc2)c2ccccc2S(=O)(=O)N1)c1ccccc1	SSB-PriA inh 42.0
CC(C)(C)c1ccc(-c2cc(-c3ccccc3O)[nH]n2)cc1	PfHsp40 rescue 34
c1ccc(-c2ccnc(-c3ccccn3)n2)nc1	SSB-PriA inh 146 (no result: PrPC TRFRET, PfHsp40 rescue, MazF activator, PrP 5UTR inh)
O=C(C[C@@H]1C/C=C/CC[C@@H](Cc2ccc(F)cc2)C(=O)OC[C@@H]2CCCN2C1=O)N[C@H](CO)Cc1ccccc1	none (no result: PrPC TRFRET, PfHsp40 rescue, MazF activator, PrP 5UTR inh)
CCCCN1CC[C@@H]2C=CC[C@H](C(=O)OC)[C@@H]2C1=O	MazF activator 80
O=C(N/N=C/c1sc2ccccc2c1O)c1cccc2ccccc12	PfHsp40 rescue 32 (no result: SSB-PriA inh)
COc1cccc(-c2cc(C(=O)N3CCc4ccccc4C3)[nH]n2)c1	MazF activator 93
Cc1cccc(C)c1NC(=O)C(C)c1ccc(-c2ccccc2)c(F)c1 (stereo not given)	none
Cc1sc2ncnc(SCC(=O)Nc3c(C)n(C)n(-c4ccccc4)c3=O)c2c1C	SSB-PriA inh 84.0 (no result: PrPC TRFRET, PfHsp40 rescue, MazF activator, PrP 5UTR inh)
Oc1ccc(O)c2c1C1(Cl)C(Cl)=C(Cl)C2(Cl)C1(Cl)Cl	PfHsp40 rescue 83
N#C/C(=C\c1ccccc1[N+](=O)[O-])C(=O)NC1CCCCC1	MazF activator 423
O=C(Cn1c(S(=O)(=O)Cc2ccccc2)nc2ccccc21)N1CCN(c2ccccc2)CC1	SSB-PriA inh 54 (no result: PrPC TRFRET, PfHsp40 rescue, MazF activator, PrP 5UTR inh)
CS(=O)(=O)c1ccccc1C(=O)Nc1ccc(Cl)cc1C(=O)c1ccccc1Cl	none (no result: PrPC TRFRET, PfHsp40 rescue, MazF activator, PrP 5UTR inh)
N#Cc1c(Nc2ccccc2)[n+]([O-])c2ccc(Cl)cc2[n+]1[O-]	PfHsp40 rescue 69
Cc1ccc(NC(=O)Cn2cnc3c(sc4ncccc43)c2=O)c(Cl)c1	none (no result: PrPC TRFRET, PfHsp40 rescue, MazF activator, PrP 5UTR inh)
S=C(Nc1ccccn1)c1ccccn1	SSB-PriA inh 81
Cc1ccc(-c2cc(C(=O)N3CCc4ccccc4C3)[nH]n2)cc1C	none
S=C1SCN(Cc2cccnc2)CN1Cc1cccnc1	PfHsp40 rescue 309
COc1ccc(C(=O)NC(=S)NNC(=O)c2ccc(O)cc2)cc1[N+](=O)[O-]	PfHsp40 rescue 52
CS(=O)(=O)N1CCCc2cc(NS(=O)(=O)c3ccc(Br)cc3)ccc21	none (no result: PrPC TRFRET, PfHsp40 rescue, MazF activator, PrP 5UTR inh)
Cc1ccc2nc(NC(=O)CSc3ccc(NC(=O)c4cccs4)nn3)sc2c1	none (no result: PrPC TRFRET, PfHsp40 rescue, MazF activator, PrP 5UTR inh)
Oc1ccccc1-c1cc(-c2ccccc2)no1	none
COc1ccc(CCNC(=O)c2ccc(NS(=O)(=O)c3ccc4[nH]c(=O)[nH]c4c3)cc2)cc1OC	none
CN1CC(=O)N(CC(=O)Nc2ccc(Br)cc2F)C1=O	none
Oc1ccc(COC2CCCCC2)c2cccnc12	SSB-PriA inh 108 (no result: PrPC TRFRET, PfHsp40 rescue, MazF activator, PrP 5UTR inh)
O=C(NCCCSc1ccccc1)c1cc(Br)ccc1O	PfHsp40 rescue 196
COc1ccc(/C=N/NC(=O)c2[nH]c3ccc(Br)cc3c2-c2ccccc2)c(C(=O)O)c1OC	none
Cn1nc(Cc2cccc3ccccc23)c(C#N)c1N	none
COc1ccc(Nc2nc3ccc(OC)cc3s2)cc1	SSB-PriA inh 38!
Cc1cc(OC(=O)c2cc(C(F)(F)F)cc(C(F)(F)F)c2)c([N+](=O)[O-])c(=O)[nH]1	none
CCOC(=O)N=Nc1c2ccccc2c2nc3no[nH]c3nc12	PfHsp40 rescue 116
COCCCNC(=S)NNC(=O)c1ccccc1Br	none
Oc1ccccc1C(=S)N1CCCCCC1	none
Oc1ccc(F)c2cccnc12	SSB-PriA inh 81
